Compound activity (PubChem)
A selection: hits, their analogues and other compounds. The true share with any hit is near 1.2%.
RGS4-Gao reg: modulators of RGS4 binding to Galphao, primary screen, biochemical, multiplexed bead flow cytometry | actives lie on both sides | AID 1415, 2008 | Guanine nucleotide-binding protein G(o) subunit alpha (Homo sapiens), P09471 | 0.33% of 220,000 active | binding response (% of control), % at 10 µM; in the data active means binding response below about 49% or above about 150%; inactive means in between;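 further: fluorescent Galphao activated with aluminum fluoride binding bead-coupled RGS4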
Target sequence (P09471 whole entry, looked up): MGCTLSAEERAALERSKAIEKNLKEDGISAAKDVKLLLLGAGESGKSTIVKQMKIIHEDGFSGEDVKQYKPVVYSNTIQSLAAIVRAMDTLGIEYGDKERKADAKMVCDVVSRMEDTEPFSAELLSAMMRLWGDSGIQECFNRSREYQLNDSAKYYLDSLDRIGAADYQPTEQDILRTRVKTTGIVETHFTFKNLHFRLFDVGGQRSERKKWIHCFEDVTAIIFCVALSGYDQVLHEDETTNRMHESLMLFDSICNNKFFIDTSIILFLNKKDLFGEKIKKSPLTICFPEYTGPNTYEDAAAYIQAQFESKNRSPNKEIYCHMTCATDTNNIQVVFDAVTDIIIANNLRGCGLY
RGS8-Gao reg: RGS8-Galphao binding modulators, primary screen, biochemical, multiplexed bead flow cytometry. 0.34% of 220,000 active. response (percent of control binding), % at 10 µM. actives lie on both sides. AID 1423, 2008; in the data active means response below about 60% or above about 140%; inactive means in between;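 further: Galphao activated as the GDP aluminium fluoride complex binding bead-coupled RGS8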
RGS7-Gao reg: RGS7-Galphao binding modulators, primary screen, biochemical, multiplexed bead flow cytometry; Guanine nucleotide-binding protein G(o) subunit alpha (Homo sapiens), P09471; actives lie on both sides; binding response (% of control), % at 10 µM; 0.35% of 220,000 active; AID 1439, 2008; in the data active means binding response below about 49% or above about 150%;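 further: fluorescent Galphao held in activated GDP-AlF4 state binding bead-coupled RGS7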
RGS16-Gao: modulators of RGS16 binding to Galphao, primary screen, biochemical, human proteins, multiplexed bead flow cytometry | binding response (% of control), % at 10 µM | Regulator of G-protein signaling 16 (Homo sapiens) + Guanine nucleotide-binding protein … | bead-based flow cytometry RGS16-Galphao binding, fluorescence; actives lie on both sides | 0.38% of 220,000 active;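 further: Galphao activated by GDP with aluminum fluoride before binding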
Avidin bead fluor: green autofluorescence of compounds with avidin beads – biophysical, 488/530 nm, flow cytometry, artefact control, profiling panel; fluorescence (KMESF) at 10 µM; 0.38% of 220,000 active; compound fluorescence 488/530 nm; active compounds read high; AID 1775, 2009; in the data active means fluorescence above about 47
GSH bead fluor: compound fluorescence on glutathione beads, profiling panel, artefact control, biophysical, 488/530 nm, flow cytometry; GSH beads flow cytometry, compound fluorescence 488/530 nm; active compounds read high; fluorescence (KMESF) at 10 µM; 0.25% of 190,000 active; in the data active means fluorescence above about 89;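 further: glutathione beads carrying GST-tagged Bcl family fusion proteins plus one bare bead set; values are compound well signal with DMSO vehicle wells as background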
RGS4-Gao HTS: modulators of RGS–Galpha-o binding, primary screen, biochemical, multiplexed beads, flow cytometry, RGS4/7/8/16/19. AID 1504, 2009. 99% of 1,600 active. RGS4–Galpha-o binding response, % at 10 µM. shares compounds with RGS16-Gao. multiplexed bead flow cytometry;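 further: fluorescently labeled Galpha-o bound to GDP with aluminium fluoride binding biotinylated RGS beads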
Avidin counter: disruption of biotin probe capture by avidin, counter-screen for RGS protein interaction modulators, biochemical, flow cytometry, bead-based | inhibition, % at 10 µM | AID 1783, 2009 | 1,700 tested, under 10 active | streptavidin beads, fluorescein-biotin binding | shares compounds with RGS16-Gao;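 active means inhibition above 50%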;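 further: median green fluorescence of gated singlet beads compared with DMSO control wells; 0% = DMSO wells and 100% = complete loss of bead fluorescence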
RGS8-Gao confirm: RGS8-Galphao binding modulators, confirmation, biochemical, multiplexed bead flow cytometry, single concentration; shares compounds with RGS16-Gao; bead-based flow cytometry RGS8-Galphao binding, fluorescence; actives lie on both sides; binding response (% of control), % at 10 µM; 3% of 1,700 active; AID 1836, 2009; in the data active means binding response below about 72% or above about 130%; inactive means in between;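 further: Galphao activated as GDP AlF4 complex before binding bead RGS8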
RGS7-Gao single: RGS7-Galphao binding modulators, confirmation, biochemical, multiplexed bead flow cytometry, single concentration; bead-based flow cytometry RGS7-Galphao binding; actives lie on both sides; response (percent of control binding), % at 10 µM; AID 1837, 2009; shares compounds with RGS16-Gao; 7.8% of 1,700 active; in the data active means response below about 75% or above about 130%; inactive means in between;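 further: fluorescent Galphao activated with GDP and aluminum fluoride binding bead-coupled RGS7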
RGS16-Gao conf: modulators of RGS16-Galphao protein binding, confirmation, biochemical, single concentration, multiplexed bead flow cytometry; shares compounds with RGS16-Gao; bead-based flow cytometry; actives lie on both sides; response (% of control binding), % at 10 µM; 4% of 1,700 active; AID 1838, 2009; in the data active means response below about 74% or above about 130%; inactive means in between;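 further: Galphao activated as the GDP aluminium fluoride complex binding bead-coupled RGS16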
RGS4-Gao single: modulators of RGS4-Galphao protein binding, confirmation, biochemical, single concentration, multiplexed bead flow cytometry; shares compounds with RGS16-Gao; binding response (% of control), % at 10 µM; 4% of 1,700 active; actives lie on both sides; in the data active means binding response below about 74% or above about 130%; inactive means in between
RGS19-Gao single: regulators of RGS19-Galphao binding, confirmation, biochemical, single point, multiplexed bead flow cytometry; shares compounds with RGS16-Gao; bead-based flow cytometry RGS19-Galphao binding; actives lie on both sides; response (percent of control binding), % at 10 µM; 5% of 1,700 active; AID 1841, 2009; in the data active means response below about 50% or above about 160%; inactive means in between;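 further: 100% = no compound control and 0% = blank background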
Starred values were filed as active, the others as inactive; [ ] = dose if it differs, or a comment. Unless noted, how the calls were made is not given here.

COCCNC(=O)c1cc(Sc2nnc(C)s2)nc2ccccc12 was read as RGS4-Gao reg 36*, RGS8-Gao reg 60*, RGS7-Gao reg inconclusive, RGS16-Gao 40, Avidin bead fluor 2, Avidin counter -1, RGS8-Gao confirm 105, RGS7-Gao single 94, RGS16-Gao conf 111, RGS4-Gao single 96 and RGS19-Gao single 109.
For CCCn1c(SCC(=O)Nc2cccc(Cl)c2Cl)n[nH]c1=O the results were RGS4-Gao reg 106, RGS8-Gao reg 103, RGS7-Gao reg 103, RGS16-Gao 111, Avidin bead fluor 20 and GSH bead fluor 15.
CCOC(=O)c1sc(-c2cccc(C(F)(F)F)c2)nc1O was read as RGS4-Gao reg 97, RGS8-Gao reg 75, RGS7-Gao reg inconclusive, RGS16-Gao 96, Avidin bead fluor 7, Avidin counter 0, RGS8-Gao confirm 100, RGS7-Gao single 94, RGS16-Gao conf 100, RGS4-Gao single 98 and RGS19-Gao single 90.
For CO/N=C/C(=N\Nc1ccc(OC)cc1)C(=O)c1ccc(F)cc1 the results were RGS4-Gao reg 40*, RGS8-Gao reg 45*, RGS7-Gao reg 35*, RGS16-Gao 37, Avidin bead fluor 5, GSH bead fluor 15, Avidin counter 2, RGS8-Gao confirm 101, RGS7-Gao single 94, RGS16-Gao conf 102, RGS4-Gao single 98 and RGS19-Gao single 81.
For CCC(C)NC(=O)CCC(=O)NNc1nc2ccccc2c2nc(C)nn12 (centres undefined) the results were RGS4-Gao reg 97, RGS8-Gao reg 99, RGS7-Gao reg 96, RGS16-Gao 100, Avidin bead fluor 5 and GSH bead fluor 8.
